# Source: PubChem (National Center for Advancing Translational Sciences (NCATS))
# p53ts 32C tox: cytotoxicity in p53ts cells at permissive temperature | H1299-p53A138V at 32C, ATP luminescence viability, 24 h | Potency, µM (doses to about 46.1 µM), actives largely listed as cytotoxic | hit rate 0.93% among 130,000 | AID 924; further: nearly all actives have a fitted effect of over 55% in size
#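 Cells: H1299 p53ts (A138V), 600/well, pre-incubated 16–30 h at 37C. Cpd up to 46 uM, 24 h, 32C. Readout: ATPlite luminescence, 20 min RT. Normalization: DMSO vs tamoxifen 100 uM. AC50 by Hill equation.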
# Imprint erasure: induces erasure of genomic imprints in mouse ES cells; hit rate 0.02% among 110,000; Potency, µM (highest dose often 60.7 µM), actives largely listed as activators; mouse ES Peg3-LacZ reporter, beta-gal luminescence, 40 h
#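 Imprint erasure is scored as LacZ activity from the silenced maternal Peg3 allele in feeder-free female ES cells cultured 40 h with LIF. Luminescence is normalized to in-plate negative controls and fitted to the Hill equation.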
# IkB sig inh: suppresses IkB signaling in ABC-DLBCL reporter cells; ABC-DLBCL IkBa-CBG/CBR dual luciferase ratio, 4 h; response scale: scaled: untreated 0%, proteasome inhibitor 100%; Potency, µM (top dose mostly 57.1 µM); hit rate 0.04% among 110,000; active means well fitted curve in the direction sought with a large enough effect in the signal ratio, not every such curve was filed as active; inconclusive means small, poorly fitted or top-dose-only effect, or a change in a side signal; the % refers to the signal ratio;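 further: the direction sought is a rising ratio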
#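 In this assay, an IκBα–CBG68 fusion accumulates when IKK-driven degradation is blocked; native CBR normalizes for cell number. OCI-Ly3 cells were treated 4 h with compound and doxycycline, then green and red light read after Chroma-Glo addition.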
# p53ts 39C kill: p53ts cell cytotoxicity, nonpermissive temperature; hit rate 1.5% among 130,000; H1299-p53A138V viability at 39C, ATP luminescence, 24 h; Potency, µM (highest dose often 46.1 µM), most hits filed as cytotoxic; further: nearly all actives have a fitted effect of over 55% in size
# Hits are given with their value; – = inactive; ? = inconclusive; · = no result given; ! = repeats disagree; [ ] = another dose, or the depositor's remark. Rows were chosen to be rich in hits. Some 1.7% of all compounds tested hit in one or more screens of this group. Unless noted, the call rests on the fitted dose curve; in most records, active means well fitted curve in the direction sought with a large enough effect; inconclusive means small, poorly fitted or top-dose-only effect, or another doubt; inactive means no such curve, though single readings can be large; an effect the other way counts as inactive or inconclusive.
SMILES,p53ts 32C tox,Imprint erasure,IkB sig inh,p53ts 39C kill
CCc1nnc(NC(=O)c2nc(S(=O)(=O)Cc3cccc(C)c3)ncc2Cl)s1,?,–[10.9 µM],–,5µM
Cn1c(SC2=CS(=O)(=O)c3ccccc32)nc2ccccc21,?,–,?,12.6µM
COc1ccc2nc(NCc3ccccc3)[nH]c2c1,?,–,–,?
COc1ccc(NC(=O)CCS(=O)(=O)c2nc(-c3ccc4c(c3)OCO4)cc(C(F)(F)F)n2)cc1,?,–[10.9 µM],?,–
Cc1cc(NCCN2CCOCC2)n2ncc(-c3ccccc3)c2n1,–,–,–,–
O=C(Nc1ccccc1F)c1ccc2c(Cl)c3c(nc2c1)CCC3,1.3µM,–[10.9 µM],?,1.6µM
COc1ccc(-c2cc(C(F)(F)F)nc(S(=O)(=O)CCC(=O)N3CCOCC3)n2)cc1,5µM,–,–,?
CCCN(CCC)C(=O)Cn1c(=O)n(-c2ccc(OC)cc2)c(=O)c2ccc(C(=O)NCc3ccc(C)cc3)cc21,–,–[10.9 µM],–,–
Cc1ccccc1CN1CCCN(CC(=O)Nc2ccc(F)cc2)S1(=O)=O,–,–[10.9 µM],?,–
CC(C(=O)NCc1cccc(Br)c1)n1ncn2cccc2c1=O (centres undefined),?,–[10.9 µM],?,13µM
CN(C)c1ccc(/C=C2\C(=O)Nc3ccccc32)cc1,·,–,·,·
O=S(=O)(c1cccc(Cl)c1)n1c(/C=C/c2ccccc2Cl)nc2ccccc21,1.3µM,–[10.9 µM],–,1µM
Cc1ccc(S(=O)(=O)N2CCN(Cc3nc4ccc(C)cc4o3)CC2)c(C)c1,–,–[10.9 µM],–,–
CCOc1ccccc1NC(=O)c1sc2nc(-c3ccc(OC)cc3)ccc2c1N,6.3µM,–[10.9 µM],–,4µM
CCc1ccc(NC(=O)Cn2c(=O)n(-c3ccc(OC)cc3)c(=O)c3ccc(C(=O)NCc4ccc(C)cc4)cc32)cc1,10µM,–[10.9 µM],–,3.2µM
Cc1oc(-c2ccc3c(c2)OCCO3)cc1C(=O)O,20µM,–,?,?
COc1ccc(-c2cc(C(N)=O)nc(N3CCCCCC3)n2)cc1,7.9µM,–,?,10µM
CCCc1nn2c(=O)cc(COC(=O)c3ccccc3NC(=O)c3ccc(OCC)cc3)nc2s1,–,–[10.9 µM],–,10µM
Nc1ncnc2c1c(I)cn2C1OC(CO)C(O)C1O (centres undefined),–,–,·,–
N=c1n(CCO)c2ccccc2n1CCOc1ccc(Cl)cc1Cl,?,–,?,13µM
Clc1ccc(-c2nc3nc4ccccc4nc3n2Cc2ccco2)cc1,–,–,?,–
COc1cc(-c2nc(-c3ccccn3)no2)cc(OC)c1OC,–,–,?,–
Cc1ccccc1CCNC(=O)c1ccc2c(c1)nc1n2CCC(C)C1 (centres undefined),13µM,–[10.9 µM],–,13µM
COc1ccccc1-c1cc(C(F)(F)F)nc(S(=O)(=O)CCCC(=O)Nc2cc(OC)c(OC)c(OC)c2)n1,6.3µM,–[10.9 µM],–,5µM
COc1cccc(CCNC(=O)c2c(O)nc3c(C)cccn3c2=O)c1,–,–[10.9 µM],–,–
SMILES,p53ts 32C tox,Imprint erasure,IkB sig inh,p53ts 39C kill
O=C(Cn1c(=O)n(Cc2ccccc2)c(=O)c2sc3ccccc3c21)Nc1ccc(F)cc1,?,–[10.9 µM],?,10µM
COC(=O)c1cc2oc3ccccc3c2n1CC(=O)Nc1ccc(Cl)cc1F,–,–[10.9 µM],–,10µM
CN1CCCC[C@@H]1CCN1CCCCC1,–[9.22 µM],–[10.9 µM],–[11.4 µM],–[9.22 µM]
O=S(=O)(c1cccc(Cl)c1)N1CCCC1,–,–,–,–
CCN(c1ccccc1)C(CNS(=O)(=O)c1ccccc1)c1ccccc1 (centres undefined),–,–[10.9 µM],–,?
CN(C)c1ccc(/C=C2/C(=O)Nc3ccccc32)cc1,10µM,–,?,10µM
O=C(NCCc1ccccc1)c1ccc2c(c1)nc1n2CCOC1,13µM,–[10.9 µM],–,10µM
CC(C)c1ccc(NC(=O)c2ccc3c(c2)CCN3S(=O)(=O)c2ccccc2)cc1,–,–[10.9 µM],–,–
Cc1ccc(NC(=O)C(Cc2ccccc2)NS(=O)(=O)c2ccc3c(c2)c(=O)n(C)c(=O)n3C)c(C)c1 (centres undefined),–,–[10.9 µM],?,–
O=C(NCCc1ccccc1Cl)c1ccc2c(c1)nc1n2CCCCC1,4µM,–[10.9 µM],?,2.5µM
CCC12CN3CC(CC)(CN(C1)C3c1cc(Br)ccc1OC)C2=O (centres undefined),–,–[10.9 µM],?,–
CC1CCN(c2ccc(-c3cccc(NS(=O)(=O)c4ccc(F)cc4F)c3)nn2)CC1,15.8µM,–[10.9 µM],?,12.6µM
CSc1ccc(/C=C/c2nc3ccccc3n2S(=O)(=O)c2cccc(Cl)c2)cc1,3.2µM,–[10.9 µM],?,4µM
Cc1ccc(-c2nc3nc4ccccc4nc3n2Cc2ccco2)cc1,13µM,–,?,13µM
COc1ccc(Cl)cc1NC(=O)c1c(NCc2cccnc2)sc2c1CCC(C)C2 (centres undefined),–,–[10.9 µM],?,–
C(=C\c1ccccc1)/CN1CCN(c2ncnc3c2oc2ccccc23)CC1,10µM,–,?,13µM
CC(C)C(=O)Nc1ccccc1OCc1cc(=O)n2ccccc2n1,–,–[10.9 µM],–,–
Cc1ccc(OCC(O)Cn2c(=N)n(CCN3CCCCC3)c3ccccc32)cc1 (centres undefined),–,–,?,13µM
COc1ccc(NC(=O)C(C)n2nnc3sc(-c4ccccc4)cc3c2=O)cc1Cl (centres undefined),–,–[10.9 µM],?,–
Cc1ccc(C(=O)COC(=O)c2cccs2)cc1,20µM,·,·,–
Cc1ccc2[nH]cc(C(c3ccccc3)c3cccs3)c2c1 (centres undefined),?,–[10.9 µM],?,?
COc1cc(CNC(=O)CCCCCCC(C)C)ccc1O,–,–,–[11.4 µM],–
O[C@@H](COc1ccc(Cl)cc1Cl)CN1CCCC1,–[9.22 µM],–[10.9 µM],–[11.4 µM],–[9.22 µM]
N#Cc1c(-n2ncnc2-c2ccc(F)cc2)sc2c1CCCCC2,13µM,–[10.9 µM],?,13µM
COC(=O)[C@@H]1C[C@@H]2CC[C@@H](O)C[C@@H]2N1Cc1ccc(N2CCOCC2)cc1,–,–,·,–
SMILES,p53ts 32C tox,Imprint erasure,IkB sig inh,p53ts 39C kill
CC(=O)[C@@H]1[C@H]2[C@H](C(=O)[C@H]3OC[C@@H]2O3)[C@H]2C=Cc3ccccc3N21,?,–,·,?
COCCNC(=O)CSc1nnc(NC(=O)Nc2ccc(C)cc2)s1,11µM,–[10.9 µM],–,?
O=C(Cn1ncc2c3ccccc3n(Cc3ccccc3F)c2c1=O)NC1CCCCCC1,–,–[10.9 µM],–,7.9µM
Cc1ccc(CNC(=O)c2cc(=O)c3cc(C)cc(C)c3o2)cc1,–,–[10.9 µM],–,–
CCOC(=O)Cc1csc(NC(=O)CSc2nnc(-c3ccc(C)cc3)o2)n1,13µM,–,–,7.9µM
Cc1nc2ccn(Cc3ccco3)c(=O)c2cc1C(=O)NCc1ccc(Cl)cc1,–,–[10.9 µM],?,–
Cc1cc(C)c2nc(N(Cc3cccnc3)C(=O)CCS(=O)(=O)c3ccccc3)sc2c1,–,–[10.9 µM],–,–
